A selection: hits, their analogues and other compounds. The true share with any hit is near 19%.
IL-1B inflam inh – inflammasome signaling inhibition, IL-1 beta readout | THP-1 LPS/ATP IL-1B secretion, AlphaLISA, 16 h; hits give low values | activity change, % at 57.5 µM | actives 4.7% (n = 360,000); in the data active = activity change below about -50%; inconclusive = mostly about -30% to -49%
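Secreted IL-1B measured by AlphaLISA bead assay after 16 h compound exposure of THP-1 cells; compounds (final up to 57.5 uM) added 1 h before LPS (250 ng/mL) and ATP (1.25 mM) stimulation; lower signal means less secretion.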
TDP1 cell noCPT – qHTS for Inhibitors of human tyrosyl-DNA phosphodiesterase 1 (TDP1): qHTS in cells in absence of CPT | DT40 Tdp1-/- hTDP1 cells, no CPT, ATP luminescence, 48 h | Potency, µM (series often up to 46.2 µM), inactives show at the highest dose activity change, negative = growth inhibition, hits mostly inhibitors | actives 15% (n = 420,000) | AID 686978, 2013; note: potency is the fitted concentration of half-maximal effect; nearly all actives have a fitted effect of over 55% in size
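Growth of hTDP1-complemented DT40 Tdp1-knockout cells is measured by ATP luminescence after at least 48 hr compound exposure at 37 °C, with DMSO substituting for the 20 nM CPT used in the parallel screen.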
TDP1 cell CPT – growth inhibition of DT40 Tdp1-/-;hTDP1 cells with camptothecin (screen for TDP1 inhibitors) | chicken DT40 Tdp1-/-;hTDP1 cells + 20 nM CPT, ATP luminescence, 48 h | Potency, µM (series often up to 46.2 µM), inactives show at the highest dose activity change, negative = growth inhibition, usual class: inhibitors | actives 12% (n = 420,000); note: potency is the fitted concentration of half-maximal effect; nearly all actives have a fitted effect of over 55% in size
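Cell growth measured by CellTiter-Glo luminescence after a minimum 48 h, 37 C compound exposure with 20 nM CPT in Tdp1-knockout DT40 cells stably expressing hTDP1, seeded 400/well; qHTS titration format.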
HT1080NT lethal – kills 2HG-producing HT-1080-NT fibrosarcoma cells | HT-1080-NT fibrosarcoma viability, CellTiter-Glo ATP luminescence, 48 h | Potency, µM (top dose mostly 46.1 µM), for inactives: at the top dose activity, negative = less viability, actives largely listed as cytotoxic | actives 1.6% (n = 360,000);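 note: NT is the 2HG producing partner of a matched IDH1 knockdown line; potency is the fitted concentration of half-maximal effect; 0% = DMSO-treated cells and -100% = media-only wells without cells; nearly all actives have a fitted effect of over 55% in size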
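HT-1080-NT; 750 cells/well; 5% FBS RPMI; 48 h compound, 37 degrees C; CellTiter-Glo luminescence; curve fitting and curve-class assignment.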
HT1080 IDH1KD tx – HT-1080 IDH1 knockdown cell toxicity (counter line) | HT-1080 IDH1 knockdown viability, ATP luminescence, 48 h | Potency, µM (highest dose often 46.1 µM), for the others: top-dose activity, negative = toxicity, most hits filed as cytotoxic | actives 2% (n = 360,000);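 note: potency is the fitted concentration of half-maximal effect; 0% = DMSO wells and -100% = cell-free medium wells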
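% activity derives from luminescence (CellTiter-Glo), normalised to DMSO and no-cell wells. HT-1080-IDH1KD cells, 750/well, had 48 h compound exposure at 37 °C.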
* = called active by the depositor; u = inconclusive; x = not tested or not shown; ! = not confirmed by another sample; [ ] = dose if it differs, or a comment. Unless noted, calls come from the whole dose curve; as a rule, active = well fitted curve in the direction sought with a large enough effect; inconclusive = small, poorly fitted or top-dose-only effect, or another doubt; inactive = no such curve, though single readings can be large; an effect the other way counts as inactive or inconclusive. Unless noted, % is set by controls: 0 for no effect and ±100 for the full control effect.

SMILES	IL-1B inflam inh	TDP1 cell noCPT	TDP1 cell CPT	HT1080NT lethal	HT1080 IDH1KD tx
O=C(O)c1cc(=O)c2c3nc4ccccc4oc-3cc(=O)c2[nH]1	x	11µM*!	25µM*	x	x
Cc1ccc2c(c1)C(=O)N1c3cc(C)c(C)cc3NC(=O)C1C(=O)N2 (configuration not stated)	1	4%	-12%	u	3%
COc1cc2c(cc1OC)C1CC(=O)C(CC(C)C)CN1CC2 (configuration not stated)	13	-24%	-25%	4%	2%
O=C(NCCN1CCN(C(=O)c2ccc(F)cc2)CC1)C(=O)NCc1ccccc1	15	10%	5%	14%	6%
NC(=O)CSc1nccn1Cc1ccc(Cl)cc1	13	-1%	1%	0%	12%
COc1ccc([C@H]2CC(=O)C=C(c3ccc(OC)nc3)C2)cc1	-10	-6%	u	-1%	-10%
CCCCC(=O)NC(Nc1nc(C2CC2)cs1)(C(=O)OCC)C(F)(F)F (configuration not stated)	-16	u	u	0%	5%
CC(Nc1nc(-c2ccc(F)cc2)cs1)c1nc2cc(Cl)c(Cl)cc2n1CCOCCO (configuration not stated)	0	21µM*	23µM*	u	-23%
CCC(C)n1c(=N)c(C(=O)NC2CCCCC2)cc2c(=O)n3cc(C)ccc3nc21 (configuration not stated)	x	7%	-7%	x	x
Cc1ccc(S(=O)(=O)N2CCc3cc(C(=O)Nc4ccc(C)c(C)c4)ccc32)cc1	x	-23%	-21%	x	x
CC(=O)N(Cc1ccc(F)cc1)C1=C(NCc2ccccc2)C(=O)c2ccccc2C1=O	-93*	1.3µM*	1.6µM*	4.5µM*	5µM*
Cc1ccc(-n2nc3c(N4CCC(C(=O)N5CCCCCC5)CC4)nnc(C)c3c2C)cc1	-9	5.8µM*	7.3µM*	-1%	-10%
CN(CCc1ccccc1)C(=O)c1ccc(NC(=O)Cc2ccc(NC(=O)C3CCCN(C(=O)CCc4ccccc4)C3)cc2)cc1 (configuration not stated)	9	10µM*	13µM*	-20%	u
CC(=O)c1sc(N/N=C\c2ccccc2O)nc1C	-74*	0.92µM*	1µM*	u	u
CC1=C(C)C(=O)C(C(CCCCCC(=O)O)c2ccccc2)=C(C)C1=O (configuration not stated)	x	u	17µM*	x	x
C=CCc1cccc2cc(-c3nc4ccc(C)cc4[nH]3)c(=O)oc12	x	-20%	-3%	x	x
Cc1cccc(N2CCN(C(=O)c3cc4c(=O)n(C)c5ccccc5c4s3)CC2)c1C	x	5.8µM*	u	x	x
Cc1nc(SC(C)C(=O)NCC2CCCO2)c2cc(-c3ccccc3)sc2n1 (configuration not stated)	-63*	15µM*	15µM*	-9%	u
Cc1nn(C)cc1C(C)NC(=O)c1cc(COc2cccc3cnccc23)on1 (configuration not stated)	-13	u	10µM*	-10%	u
COc1ccc(N2C(=O)CC(Sc3nc(C)cc(C)c3C#N)C2=O)cc1 (configuration not stated)	1	-17%	-2%	-2%	-25%
CN(c1ccc(/C=C/c2ccccc2)cc1)P1(=O)NCCCO1 (configuration not stated)	x	-9%	-16%	x	x
COc1ccc(NC2=Nc3cccc4cccc2c34)cc1OC	u	26µM*	23µM*	-31%	-1%
Cc1n[nH]c(C)c1S(=O)(=O)N(CC(=O)Nc1ccc(C(F)(F)F)cc1)c1ccc(C(C)C)cc1	x	u	15µM*	x	x
CC(C)(C)c1ccc(C(=O)N2CCN(Cc3cc(=O)n4nc(-c5ccccc5F)sc4n3)CC2)cc1	x	-1%	4%	x	x
CC(C)(C)NC(=S)Nc1cccc(C(F)(F)F)c1	-90*	26µM*	u	-19%	u
SMILES	IL-1B inflam inh	TDP1 cell noCPT	TDP1 cell CPT	HT1080NT lethal	HT1080 IDH1KD tx
CCc1ccc(N2CCn3c2nc2c3c(=O)n(Cc3ccc(F)cc3)c(=O)n2C)cc1	x	-10%	2%	x	x
N#Cc1ccc(-c2nc3ccc(Br)cc3c(=O)n2O)cc1	11	u	u	1%	10%
O=C(NCC(c1ccc2c(c1)OCO2)N1CCOCC1)C(=O)Nc1cccc(Cl)c1 (configuration not stated)	x	12µM*	u	x	x
COCCNC(=O)c1ccc(N2CC3CC(C2)c2cccc(=O)n2C3)c(NC(=O)c2ccccc2Br)c1 (configuration not stated)	-12	-8%	-9%	-2%	0%
CN(C)c1ccc(/C=C/c2cc[n+]([O-])c3ccccc23)cc1	x	-11%	-20%	x	x
O=c1[nH]c(-c2ccco2)nc2sc3c(c12)CCCC3	13	u	9%	7%	28%
Cc1cc(C)c2nc(N(Cc3cccnc3)C(=O)CCS(=O)(=O)c3ccccc3)sc2c1	x	4.6µM*	4.6µM*	x	x
CCC(CC)C(=O)N(C)c1c(C)nc2c(OCC=C(C)C)cccn12	85	16µM*	13µM*	u	15µM*
COc1cccc(-c2cnc(C(O)c3ccc(Cl)c(Cl)c3)[nH]2)c1 (configuration not stated)	21	u	21µM*	-4%	-18%
O=C1COc2ccccc2C(c2nc3ccccc3[nH]2)N1Cc1ccccc1 (configuration not stated)	12	16µM*	u	0%	2%
Cc1cccc(-c2nnc(-c3ccc4ccccc4c3)o2)c1	-7	u	-27%	24%	17%
CC1CCC2(CC1)NC(=S)N(c1ccccc1)N2 (configuration not stated)	-4	8%	-7%	u	18µM*
COc1cc(NC(=O)Cc2ccccc2)cc(OC)c1	-15	u	7%	10%	-6%
Cc1ccc(Cn2ncc3c(N4CCN(c5ccc(C)cc5)CC4)ncnc32)cc1	35	u	-25%	6%	-15%
OC(COC(c1ccccc1)c1ccccc1)CN1CCN(c2ccccn2)CC1 (configuration not stated)	u	u	-21%	-10%	-4%
O=C(O)c1cc(/C=C/C(=O)c2cc(F)ccc2O)c2c(c1)COCO2	-14	u	-29%	0%	-7%

Bioassay records from PubChem.
